Screening results deposited in PubChem BioAssay by National Center for Advancing Translational Sciences (NCATS).
This is one part of a sample in which hits are shown more often than they occur.
Pf Dd2 growth = Plasmodium falciparum Dd2 growth inhibition; P. falciparum Dd2 growth, SYBR Green, 72 h; Potency, µM (series often up to 28.9 µM), most hits filed as inhibitors; hit rate 4.3% among 120,000; active = well fitted inhibition curve with a large enough effect; note: nearly all actives have a fitted effect of over 65% in size
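Infected erythrocytes (Dd2, 0.3% parasitemia, 2.5% hematocrit final) are added to compound in RPMI-1640/Albumax II medium, grown 72 h at 37C in low oxygen, then lysed with saponin/Triton-X containing SYBR Green and read by fluorescence.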
A number is an active result; – = inactive; [ ] = dose if it differs, or a comment.

SMILES | Pf Dd2 growth
Cc1nc(C2CCCCN2C(=O)c2ccccc2F)n[nH]1 (configuration not stated) | –
COC(=O)c1c(NC(=O)C(C)Oc2ccc(Cl)cc2Cl)sc2c1CCCC2 (configuration not stated) | –
COc1ccc(-c2cc(C[C@H]3CNCC[C@H]3CC(=O)N(C)Cc3ccccc3)no2)cc1 | 10µM
COc1ccc(CCC(=O)N[C@@H]2CN(c3ccncn3)C[C@H]2CN(C)C)cc1 | –
COc1cccc(CCC(=O)N2CCCC(CO)(CC3CC3)C2)c1 (configuration not stated) | –
COc1ccc(-c2nn(C)c3sc(C(=O)N4CCN(c5ccccc5F)CC4)cc23)cc1OC | –
COc1ccc(OC)c(S(=O)(=O)Nc2ccc3c(c2)n(C)c(=O)n3C)c1 | –
CCOC(=O)c1c(NC(=O)c2ccc(C)cc2)sc2c1CCCCC2 | –
Cc1ncoc1C(=O)N1CC(F)(F)C[C@H]1c1nnc(C2CC2)o1 | –
Cc1ccc([C@H]2C[C@@H](O)[C@@H](O)[C@@H]2NS(=O)(=O)c2ccccc2)cc1 | –
Clc1ccccc1C1(c2ccnc(C3CCCC3)n2)CCNCC1 | 4µM
COc1ccc(CCNC(=O)CSC2=Nc3ccccc3C3=NC(CCC(=O)NCc4ccccc4)C(=O)N23)cc1OC (configuration not stated) | –
COCc1nncn1C1CCN(S(=O)(=O)c2cc(F)cc(F)c2)CC1 | –
COc1ccc(Nc2nccc3c(=O)cc(-c4ccccn4)oc23)cc1OC | –
CCN(CC)c1cc(C)c2cc(NC(=O)c3cc(OC)cc(OC)c3)ccc2n1 | –
CCOC(=O)c1ccccc1NC(=O)N(Cc1ccco1)C1CCN(C(C)=O)CC1 | –
Clc1ccc(-c2noc3ncnc(N4CCCCC4)c23)cc1 | –
Cc1cccc(N(C)c2nc3ccc(C)cc3n3cnnc23)c1 | –
CC[C@H]1CN(C(=O)c2cccnc2)CC[C@H]1CC(=O)N(C)CCC#N | –
CC(=O)Nc1ccc(S(=O)(=O)NC[C@@H]2C=C(C)[C@H](CC(=O)NCCN3CCOCC3)C[C@H]2C(C)C)cc1 | –
COCC1CCCN1S(=O)(=O)c1ccc2c(c1)CN(C(=O)COC(C)C)CC2 (configuration not stated) | –
Cc1ccc(Cl)cc1Nc1nn2c(=O)c3ccc(C(=O)NC(C)c4ccccc4)cc3nc2s1 (configuration not stated) | 7.9µM
COc1ccc(-c2noc(-c3ccc(NCc4cccnc4)c([N+](=O)[O-])c3)n2)cc1 | –
O=C1c2c(nc(CNc3ccc(F)cc3)n2Cc2ccccc2)NCCN1CCN1CCCCC1 | –
CN(CCO)CC1(O)CCCN(Cc2cccc(F)c2F)C1=O (configuration not stated) | –
SMILES | Pf Dd2 growth
Cc1ccccc1Oc1c(CCC(=O)N2CCSCC2)c(C)nn1-c1ccc(F)cc1 | –
COc1ccc(C(=O)NC(c2ccc(Cl)cc2)c2cc(Cl)c3cccnc3c2O)cc1 (configuration not stated) | 2.8µM
CC(C)N(Cc1ccccc1)C(=O)CN1C(=O)CSc2ccc(S(=O)(=O)N3CCCC3)cc21 | 7.9µM
CN(C1CCCCC1)S(=O)(=O)c1ccc2c(c1)c(=O)c(C(=O)N1CCN(c3ccccc3F)CC1)cn2C | 0.89µM
Cc1noc(C)c1-c1cc(-c2ccc(CN(C)C)cc2)cn2cncc12 | 2.8µM
CSc1ccc(CNC(=O)C2CCN(c3cc(C(F)(F)F)nc(C)n3)CC2)cc1 | –
CCOc1ccc(NC(=O)Cn2c(C)cc3nc4n(c(=O)c32)CCCC4)cc1 | –
COc1ccccc1C(O)c1nc(Nc2ccc(C(C)C)cc2)n[nH]1 (configuration not stated) | –
C[C@]1(CO)[C@H]2Cc3sc(-c4ccsc4)nc3[C@@H](CC(=O)NCc3ccco3)[C@]2(C)CC[C@H]1O | –
COCCOc1ccc2c(n1)CCN(C(=O)C1(c3ccc(OC)cc3)CC1)C2 | 7.1µM
CC(=O)Nc1ccc(S(=O)(=O)NCCc2cn3ccsc3n2)cc1 | –
Cc1ccc(CSC2=Nc3ccccc3C3=NC(CCC(=O)NCCc4ccccc4)C(=O)N23)cc1 (configuration not stated) | 10µM
Cc1cn2nc(C(=O)Nc3cccc(F)c3C)cc2c(N(C)Cc2ccccc2)n1 | –
COc1ccc(N2CCOC3CCN(Cc4cccc(Cl)c4)CC3C2=O)cc1 (configuration not stated) | –
Cc1ccc(-c2nc3ncccn3c2Nc2ccc3c(c2)OCCO3)cc1 | –
COc1ccc(/C=C\c2onc(C)c2S(=O)(=O)N2CCC(C(=O)Nc3cccc(OC)c3)CC2)cc1 | 8.9µM
COc1ccc(-c2cc3c(ccn3C)c(C(=O)NCCC(N)=O)n2)cc1OC | –
CCCn1cc(S(=O)(=O)c2ccc(OC)cc2)c(=O)c2cc(F)c(N3CCCC(C)C3)cc21 (configuration not stated) | 11.2µM
COc1cccc(CN2Cc3nc(N(C)c4ccccc4)ccc3OCC2=O)c1 | –
CN(Cc1ccc(-c2ccccc2)cc1)[S+](=O)([O-])c1cccc(C(F)(F)F)c1 | –
CCOC(=O)N1CCc2c(sc3c2c(=O)n(CCc2ccccc2)c(=O)n3CC(=O)Nc2ccccc2C)C1 | –
COc1ccc(CNC(=O)C(C)n2ccc3cc(S(=O)(=O)N4CCCC4)ccc32)cc1OC (configuration not stated) | –
O=C(Cn1nc2c(cc1=O)CCCC2)Nc1cccc2[nH]ccc12 | –
O=C(Nc1c(C(=O)N2CCN(c3ccccc3)CC2)oc2ccccc12)c1ccccc1F | –
Cc1ccc(-c2nc3nc(C)cc(N4CCN(c5cccc(C)c5C)CC4)n3n2)cc1 | –
SMILES | Pf Dd2 growth
CCOC(=O)c1cnc2c(ccc3ccccc32)c1Nc1ccc(OCC)cc1 | –
Cc1cnc(-c2ccccc2)n1C1CCCN(C(=O)c2ccnn2C)C1 (configuration not stated) | –
C#CCNC(=O)C[C@@H]1c2nc(NC(=O)C(C)(C)C)sc2C[C@@H]2[C@](C)(CO)[C@H](O)CC[C@]21C | –
CCOC(=O)c1c(C)oc2ccc(N(C(=O)c3ccncc3)S(=O)(=O)c3ccc(Br)cc3)cc12 | –
CCOC(=O)N1CCc2c(sc3c2c(=O)n(Cc2ccccc2)c(=O)n3Cc2cccc(Cl)c2)C1 | 11µM
CN(C)c1ccc(CNC(=O)Cn2c(-c3cccs3)cc3cc(Cl)ccc32)cc1 | –
Cc1ccccc1C(=O)N1CCN(c2cc(-c3ccc(F)cc3)[nH]n2)CC1 | –
CCc1ccc(C2=CC(c3c(F)cccc3Cl)n3c(nc4ccccc43)N2)cc1 (configuration not stated) | –
Nc1c(C(=O)Nc2ccc(OC(F)(F)F)cc2)sc2nc(-c3ccncc3)ccc12 | –
O=C(Cn1ncc2c3ccccc3n(Cc3ccccc3F)c2c1=O)N1CCCCCC1 | 10µM
COc1ccc(C2(C(=O)N3CCC4(CC3)c3nccn3-c3ccccc3CN4C)CC2)cc1 | –[5.79 µM]
COc1cccc(CNS(=O)(=O)c2ccc3c(c2)CCN3C(=O)C2CCC2)c1 | –
Cc1onc(-c2cnn(C)c2NCc2ccc(C#N)cc2)c1C(=O)NCC(C)C | –
CCCCC(=O)Nc1nnc(S(=O)(=O)N2CCCCCC2)s1 | –
CC(=O)N1CCC2(CC1)CC(N(Cc1ccc(F)cc1)C1CC1)CCO2 (configuration not stated) | –
C[S+](=O)([O-])N1CCCC2(C1)C(=NC1CCCC1)NC(=O)N2c1cc(F)cc(F)c1 (configuration not stated) | –
COc1ccccc1CNC(=O)C1CCN(Cc2nc(-c3ccc(OC)c(OC)c3)oc2C)CC1 | –
COc1ccc(CNC(=O)N2CCn3nnc(CCC(=O)N4CCOCC4)c3C2)cc1 | –
